The record followed here is PubChem BioAssay.

A short description of assay [1]: optical density shifts of acrAB sulA E. coli – strain DRC41, OD650, 48 h, E. coli filamentation inducer project, primary screen (AID 1152).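 Further: E. coli MC1000 strain DRC41 lacking acrAB efflux pump and sulA.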 Conditions: higher = more signal, called active from +8 up or from −8 down.
A short description of assay [2]: probe aLefty1 binding on compound microarray – biochemical, small-molecule microarray, 635/667 nm fluorescence, primary screen (AID 1153).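 Further: score merges spot fluorescence with signal-to-noise ratio from the scanned slide images.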 Conditions: higher = more signal.
Assay [3] can be described thus: plasmodial surface anion channel blockers, osmotic lysis – cell-based, P. falciparum Indochina, OD700, 1 h, primary screen (AID 1154). The note with it: P. falciparum Indochina infected RBC osmotic lysis, higher = more signal, called active from +8 up or from −8 down.
A short description of assay [4]: plasmodial surface anion channel blockers, osmotic lysis – cell-based, P. falciparum Indochina, OD700, 2 h, primary screen (AID 1155).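 Further: lysis reports solute entry through the parasite surface anion channel PSAC.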 Conditions: P. falciparum Indochina infected erythrocytes, higher = more signal, called active from +8 up or from −8 down.
A short description of assay [5]: changes in parasitized red cell lysis, either direction – P. falciparum Indochina, OD700, 3 h, PSAC antagonist project, primary screen (AID 1156). The note with it: P. falciparum-infected erythrocytes, osmotic lysis, higher = more signal, called active from +8 up or from −8 down.
A short description of assay [6]: plasmodial surface anion channel blockers, osmotic lysis – cell-based, P. falciparum Indochina, OD700, 18 h, primary screen (AID 1157). Conditions: P. falciparum Indochina infected erythrocytes, osmotic lysis OD700, 18 h; higher = more signal, called active from +8 up or from −8 down.
Assay [7] can be described thus: S6 kinase pathway phospho-S6 level changes – cell-based, A549, cytoblot, luminescence, serum-stimulated, primary screen (AID 1158).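 Further: serum-stimulated A549 lung adenocarcinoma cells; signal is phosphorylated S6 detected by cytoblot immunostaining with HRP secondary.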 Conditions: 5 h, higher = more signal.
For assay [8], the target named is NADPH oxidase 2 (Homo sapiens) (UniProt P04839). Put plainly: compounds shifting NOX2 Amplex Red fluorescence – cell-based, HEK293-NOX2, PMA-stimulated, NOX inhibitor project, primary screen (AID 1159). Further: test concentration not given here. The note with it: 45 min, higher = more signal, called active from +8 up or from −8 down.
NADPH oxidase 2 (Homo sapiens), sequence (P04839 whole entry, looked up): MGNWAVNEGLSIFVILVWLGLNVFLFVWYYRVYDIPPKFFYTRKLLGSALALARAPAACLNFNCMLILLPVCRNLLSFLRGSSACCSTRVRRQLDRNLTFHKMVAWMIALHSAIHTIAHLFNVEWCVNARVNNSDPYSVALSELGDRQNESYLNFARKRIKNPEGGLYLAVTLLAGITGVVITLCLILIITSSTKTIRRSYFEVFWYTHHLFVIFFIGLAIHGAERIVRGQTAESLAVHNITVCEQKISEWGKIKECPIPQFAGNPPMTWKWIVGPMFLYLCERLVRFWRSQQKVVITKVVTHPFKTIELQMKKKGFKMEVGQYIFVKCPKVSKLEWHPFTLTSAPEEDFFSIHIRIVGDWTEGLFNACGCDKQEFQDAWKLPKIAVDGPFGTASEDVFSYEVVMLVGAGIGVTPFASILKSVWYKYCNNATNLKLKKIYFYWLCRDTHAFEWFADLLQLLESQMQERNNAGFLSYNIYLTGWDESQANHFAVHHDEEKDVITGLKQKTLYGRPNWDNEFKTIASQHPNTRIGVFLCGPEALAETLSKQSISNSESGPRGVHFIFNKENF
Assay [9] has as its target NADPH oxidase 4 (Homo sapiens) (UniProt Q9NPH5). Put plainly: compounds shifting NOX4 Amplex Red fluorescence – cell-based, HEK293-NOX4, tetracycline-induced, NOX inhibitor project, primary screen (AID 1160). The note with it: HEK293-NOX4, Amplex Red H2O2 fluorescence, 45 min; higher = more signal, called active from +8 up or from −8 down.
The target in assay [10] is NADPH oxidase 5 (Homo sapiens) (UniProt Q96PH1). Put plainly: compounds shifting NOX5 Amplex Red fluorescence – cell-based, HEK293-NOX5, NOX inhibitor project, primary screen (AID 1161). Conditions: HEK293-NOX5, ionomycin, 45 min, higher = more signal.
NADPH oxidase 5 (Homo sapiens), sequence (Q96PH1 whole entry, looked up): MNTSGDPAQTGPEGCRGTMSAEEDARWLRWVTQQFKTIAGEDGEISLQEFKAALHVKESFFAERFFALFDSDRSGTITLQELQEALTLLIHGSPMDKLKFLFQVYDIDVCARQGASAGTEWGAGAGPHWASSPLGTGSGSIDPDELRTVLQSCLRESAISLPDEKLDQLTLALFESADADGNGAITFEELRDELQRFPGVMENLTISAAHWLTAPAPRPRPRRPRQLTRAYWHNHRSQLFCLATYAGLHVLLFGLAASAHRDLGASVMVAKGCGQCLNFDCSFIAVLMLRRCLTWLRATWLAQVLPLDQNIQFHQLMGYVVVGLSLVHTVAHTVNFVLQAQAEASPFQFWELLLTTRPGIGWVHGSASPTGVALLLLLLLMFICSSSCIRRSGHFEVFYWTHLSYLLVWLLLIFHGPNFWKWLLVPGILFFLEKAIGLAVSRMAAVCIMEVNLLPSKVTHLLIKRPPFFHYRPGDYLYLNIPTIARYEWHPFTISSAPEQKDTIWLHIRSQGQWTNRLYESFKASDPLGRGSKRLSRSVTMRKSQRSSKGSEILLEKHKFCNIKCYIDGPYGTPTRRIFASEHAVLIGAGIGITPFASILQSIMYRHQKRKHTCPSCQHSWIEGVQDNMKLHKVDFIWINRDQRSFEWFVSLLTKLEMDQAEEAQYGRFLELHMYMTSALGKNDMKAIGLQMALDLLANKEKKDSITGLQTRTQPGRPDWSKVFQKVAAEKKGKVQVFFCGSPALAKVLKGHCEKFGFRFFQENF

Structures are written as SMILES. Calls of active or inactive are those of the source.

NADPH oxidase 4 (Homo sapiens), sequence (Q9NPH5 whole entry, looked up): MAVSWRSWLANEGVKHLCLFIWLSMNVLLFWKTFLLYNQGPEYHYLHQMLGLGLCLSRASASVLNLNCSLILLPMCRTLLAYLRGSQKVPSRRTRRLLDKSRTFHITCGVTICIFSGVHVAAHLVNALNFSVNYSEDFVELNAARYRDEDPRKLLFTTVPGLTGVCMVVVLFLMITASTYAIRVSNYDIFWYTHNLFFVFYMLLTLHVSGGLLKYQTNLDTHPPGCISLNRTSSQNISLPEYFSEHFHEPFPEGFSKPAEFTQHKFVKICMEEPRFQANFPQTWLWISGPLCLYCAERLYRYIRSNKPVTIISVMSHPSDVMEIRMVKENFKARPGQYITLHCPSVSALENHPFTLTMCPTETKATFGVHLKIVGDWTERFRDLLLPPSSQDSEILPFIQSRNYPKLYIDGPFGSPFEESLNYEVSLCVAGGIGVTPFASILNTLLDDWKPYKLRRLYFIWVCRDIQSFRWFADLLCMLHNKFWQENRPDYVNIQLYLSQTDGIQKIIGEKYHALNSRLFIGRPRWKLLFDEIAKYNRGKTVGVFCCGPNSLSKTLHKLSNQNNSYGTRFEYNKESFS

For the molecule `COc1cc(OC)c(C(O)C2C=CC3C(=O)N(C)C(=O)C3N2NC(=O)OC(C)(C)C)cc1Br` (stereo not given), the z-score was -0.36 (inactive) in assay [1]; 1.24 (inactive) in assay [3]; 1.18 (inactive) in assay [4]; -0.285 (inactive) in [5]; 1.07 (inactive) in assay [6]; -0.92 in assay [7]. Further, the z-score in assay [8] was 0.224 (inactive); in [9], -3.59 (inactive); in assay [10], 0.576. In addition, the composite z-score in assay [2] is 0.524.

For the molecule `COc1ccc([Si](C)(C)[C@@H]2[C@@H](CC(=O)N3Cc4ccccc4C[C@H]3CO)O[C@]3(C(=O)N(C)c4ccccc43)[C@H]2C)cc1`, the z-score is -0.883 (inactive) in assay [1]; 11.8 (active) in assay [3]; 2.87 (inactive) in assay [4]; 0.368 (inactive) in assay [5]; 1.21 (inactive) in assay [6]; 0.884 in assay [7]. The z-score was -0.11 (inactive) in assay [8], 0.00429 (inactive) in [9] and -1.7 in assay [10]. The same molecule gave a composite z-score in assay [2] of 0.503.

`C=C(C)[C@@H]1CC=C(C(O)C2C=CC3C(=O)N(c4ccccc4)C(=O)C3N2Nc2ccccc2F)CC1` (stereo not given in full): the z-score in assay [1] is -1.79 (inactive); in assay [3], 0.19 (inactive); in [4], 1.01 (inactive); in [5] it was 0.039 (inactive); in [6], 1.1 (inactive); in assay [7] it was -1.23. Further, the results for the z-score in assay [8], in [9] and in [10] were 0.032 (inactive), -1.64 (inactive) and -2.14, respectively. For the same molecule, in assay [2], the composite z-score amounted to 0.744.

With `C=C(C)C1CCC(C(O)C2C=CC3C(=O)N(C)C(=O)C3N2N2CCCCC2)CC1` (stereo not given), the z-score was -1.09 (inactive) in [1]; 1.23 (inactive) in [3]; 0.737 (inactive) in assay [4]; 0.302 (inactive) in [5]; 1.37 (inactive) in [6]; -1.41 in [7]. Also, the z-score in assay [8] was -0.128 (inactive); in [9], 0.773 (inactive); in [10], 0.0159. In addition, the composite z-score in [2] is 0.336.

In the case of `COCC1=C2[C@@H](CCc3ccccc3)OB(O)C[C@@H]2[C@@H]2C(=O)C=CC(=O)[C@@H]2C1`, the z-score is -0.204 (inactive) in assay [1]; 2.09 (inactive) in assay [3]; -0.122 (inactive) in assay [4]; -0.623 (inactive) in assay [5]; -0.0621 (inactive) in assay [6]; 0.154 in assay [7]. Moreover, the z-score in assay [8] was -0.109 (inactive); in assay [9], -0.383 (inactive); in assay [10], 1.01. Also, in [2], the composite z-score is -0.0386.

As for `CC1=C[C@@]2(CO)C(=O)[C@]3(CO3)[C@@H]1[C@H]1[C@]2(C)C=C(CO)C(=O)[C@]12CO2`, the z-score in assay [1] is 0.806 (inactive); in assay [3], 0.0442 (inactive); in assay [4], 0.446 (inactive); in assay [5] it was 0.429 (inactive); in assay [6], 0.156 (inactive); in [7], -0.0631. In addition, the z-score is -0.35 (inactive) in [8], -1.07 (inactive) in assay [9] and -1.14 in [10]. For the same molecule, the composite z-score in assay [2] was -0.148.

With `COc1ccc([Si](C)(C)[C@H]2[C@H](CCO)O[C@@]3(C(=O)N(Cc4cccc(N5C(=O)COc6ccccc65)c4)c4ccccc43)[C@@H]2C)cc1`, the z-score was 1.76 (inactive) in assay [1]; 2.15 (inactive) in assay [3]; 3.18 (inactive) in [4]; 1.7 (inactive) in assay [5]; 1.77 (inactive) in [6]; 0.805 in [7]. The z-score in assay [8] was -1.26 (inactive); in [9], 1.1 (inactive); in assay [10], 1.09. The composite z-score in assay [2] worked out at 0.122.

As for `O=C1C=C(c2ccccc2)C(=O)c2ccc([C@H]3Oc4ccccc4S(=O)(=O)N4CCC[C@@H]34)cc21`, the z-score in assay [1] was 0.864 (inactive); in assay [3] it was 2.45 (inactive); in [4], 0.0567 (inactive); in assay [5], -0.37 (inactive); in assay [6], -0.236 (inactive); in assay [7] it was 0.208. In addition, the z-score was 0.398 (inactive) in assay [8], -5.41 (inactive) in assay [9] and -6.41 in assay [10]. Further, the composite z-score in assay [2] is -0.08.

For `CCCC[C@@H]1C[C@H]1[C@@H](NC(=O)Cc1ccccc1)c1ccc(-c2ccccc2)cc1`, the z-score in assay [1] is -0.71 (inactive); in [3], 1.1 (inactive); in assay [4], 0.283 (inactive); in assay [5], 0.249 (inactive); in assay [6], 0.345 (inactive); in assay [7], 0.871. For the same molecule, the results for the z-score in [8], in assay [9] and in assay [10] were -1.35 (inactive), -0.123 (inactive) and 1.09, respectively. This molecule also returned a composite z-score in assay [2] of 0.369.

For `COc1ccc([Si](C)(C)[C@H]2[C@H](CC(=O)N(CCO)Cc3ccccc3)O[C@@]3(C(=O)N(Cc4cccc(N5CCOC5=O)c4)c4ccccc43)[C@@H]2C)cc1`, the z-score in assay [1] is 0.359 (inactive); in assay [3], 12.9 (active); in [4] it was 2.72 (inactive); in assay [5], 1.68 (inactive); in assay [6] it was 1.31 (inactive); in [7], 0.315. Also, the z-score in assay [8] was 0.681 (inactive); in [9] it was 0.7 (inactive); in assay [10], 2.48. In [2], this molecule gave a composite z-score of 0.114.
